From PubChem BioAssay (Tox21)
Active and inactive are the calls of the source. A call without a number means that no potency is given here. The call rests on the fitted dose curve; in most records, active means well fitted activation curve with a large enough effect in the repeat runs; inconclusive means weak or mixed curves; inactive means flat fitted curve, though single readings scatter.

The compounds below were run against KiSS-1 receptor (Homo sapiens) (UniProt Q969F8) (assay: Human kisspeptin (KISS1R) small molecule agonists, calcium flux assay in KISS1R-HEK293 cells (AID 1920064)). Details: KISS1R-HEK293, calcium flux fluorescence, agonist; series mostly up to 76.8 µM.
Chain of KiSS-1 receptor (Homo sapiens) (Q969F8 whole entry, looked up): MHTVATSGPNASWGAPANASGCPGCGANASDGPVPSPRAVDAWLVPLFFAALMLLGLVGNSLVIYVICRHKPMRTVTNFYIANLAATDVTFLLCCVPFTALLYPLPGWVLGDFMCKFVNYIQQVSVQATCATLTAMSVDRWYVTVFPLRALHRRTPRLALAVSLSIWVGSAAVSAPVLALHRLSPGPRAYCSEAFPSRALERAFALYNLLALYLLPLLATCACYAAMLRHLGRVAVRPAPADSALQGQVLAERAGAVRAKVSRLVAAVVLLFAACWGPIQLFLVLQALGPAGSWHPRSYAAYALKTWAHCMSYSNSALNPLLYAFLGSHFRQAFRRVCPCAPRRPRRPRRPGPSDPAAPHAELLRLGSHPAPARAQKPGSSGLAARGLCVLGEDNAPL
Source text: National Center for Advancing Translational Sciences [NCATS]
Division of Preclinical Innovation [DPI]
U.S. Environmental Protection Agency [EPA]
National Institutes of Environmental Health Sciences [NIEHS]
National Toxicology Program [NTP]
U.S. Food and Drug Administration [FDA]
Kisspeptin and its receptor KISS1R play key roles in mammalian reproduction due to their involvement in the onset of puberty and control of the hypothalamic-pituitary-gonadal axis such as regulates GnRH release from the hypothalamus. The kisspeptin/KISS1R system also plays a direct role in peripheral organs (including the ovary, testis, uterus, and placenta) and is implicated in reproductive diseases such as miscarriage and polycystic ovary syndrome (PCOS). Abnormal KISS1R activity is associated with abnormal puberty, infertility, endometriosis, and hormone-dependent tumors. The KISS1 receptor (KISS1R, also called GPR54), a G-protein-coupled receptor (GPCR), acts (through phospholipase C) to increase intracellular inositol trisphosphate and then release intracellular calcium stores. Cell-based KISS1R-HEK293 assay is using HEK293 cells that have been genetically engineered to express the human KISS1R, which activity can be measured by calcium signaling. A compound/drug can activate (agonist) KISS1R that can be monitored by levels of intracellular calcium.
KISS1R-HEK293 cells developed by Codex Corp contain human KISS1R gene, which was stably integrated into HEK 293 cells. The compound activation can be detected by fluorescence intensity via calcium flux assay. This cell line has been used to screen the Tox21 10K compound library to identify agonists of KISS1R.
KISS1R-Hek293 cells were dispensed at 1500 cells/4uL/well in 1536-well black wall/clear bottom plates using a multidrop dispenser. After the assay plates were incubated at a 37 C/5% CO2 incubator for 18 hours, 4 microL of Calcium Dye Solution was added to each well. The plates were incubated at 37 C for 1 hour. And then 23 nL of compounds dissolved in DMSO, positive controls, or DMSO only was transferred to the assay plate by a pin tool station. The fluorescence intensity in the plates was measured using FDSS 7000EX kinetic plate reader with a filter set of Ex/Em=480/540 for 3 min at 1 sec intervals. Each test compound was measured at 15 concentrations and in triplicates.

Question: For `CCC(=O)Oc1ccc(/C(CC)=C(\CC)c2ccc(OC(=O)CC)cc2)cc1`, which Potency is on record?
Answer: inactive

Question: `C=CC(=O)OCCCCCCOC(=O)C=C` was tested. Which Potency did it give?
Answer: inactive

Question: `CC1=C(C=O)C(C)(C)CCC1` was tested. Which Potency did it give?
Answer: inactive

Question: Which Potency does the source give for `CO[C@]12C[C@@H](COC(=O)c3cncc(Br)c3)CN(C)[C@@H]1Cc1cn(C)c3cccc2c13` here?
Answer: inactive

Question: `CCn1ccc(NS(=O)(=O)c2ccc(N)cc2)nc1=O` was tested. Which Potency did it give?
Answer: inactive

Question: Which activation does the source give for `O=C(C(=O)c1ccc(Br)cc1)c1ccc(Br)cc1` here?
Answer: 0.431% [at 15.8 µM] (inactive)

Question: Which Potency does the source give for `CCCCCCCCCCC[C@@H](C[C@@H]1OC(=O)[C@H]1CCCCCC)OC(=O)[C@H](CC(C)C)NC=O` here?
Answer: inactive

Question: `O=C1CCc2cc(OCCCCc3nnnn3C3CCCCC3)ccc2N1` was tested. Which Potency did it give?
Answer: inactive

Question: For `C=O`, which Potency is on record?
Answer: inactive

Question: Which Potency does the source give for `Cc1cc(C(C#N)c2ccc(Cl)cc2)c(Cl)cc1NC(=O)c1cc(I)cc(I)c1O` (stereo not given) here?
Answer: inactive

Question: How did the Potency turn out when `CC(=O)Nc1ccccc1O` was run?
Answer: inactive

Question: `COc1cc2c(cc1OC)[C@@H]1CC(=O)[C@@H](CC(C)C)CN1CC2` was tested. Which Potency did it give?
Answer: inactive

Question: `CNC(=O)C(c1ccccc1)c1ccccc1` was tested. Which Potency did it give?
Answer: inactive

Question: For `CC1(C)O[C@@H]2C[C@H]3[C@@H]4CCC5=CC(=O)C=C[C@]5(C)[C@H]4[C@@H](O)C[C@]3(C)[C@]2(C(=O)CO)O1`, which Potency is on record?
Answer: inactive

Question: How did the Potency turn out when `CC[C@@]1(O)C(=O)OCc2c1cc1n(c2=O)Cc2cc3c(CN(C)C)c(O)ccc3nc2-1` was run?
Answer: inactive

Question: How did the Potency turn out when `CCCCCCCCNC(C)C(O)c1ccc(SC(C)C)cc1` (stereo not given) was run?
Answer: inactive

Question: Which Potency does the source give for `C=CCN(CC=C)CC=C` here?
Answer: inactive

Question: How did the Potency turn out when `COC(=O)Nc1nc2ccc(C(=O)C3CC3)cc2[nH]1` was run?
Answer: inactive

Question: Which Potency does the source give for `CC(=O)O[C@@]12CO[C@@H]1C[C@H](O)[C@@]1(C)C(=O)[C@H](O)C3=C(C)[C@@H](OC(=O)[C@H](O)[C@@H](NC(=O)OC(C)(C)C)c4ccccc4)C[C@@](O)([C@@H](OC(=O)c4ccccc4)[C@H]21)C3(C)C` here?
Answer: inactive

Question: With `CNC1CCCN(c2c(F)cc3c(=O)c(C(=O)O)cn(C4CC4)c3c2OC)C1` (stereo not given) as the compound, how does the Potency read?
Answer: inactive

Question: `CCCCOCCOCCOCCOCCO` was tested. Which Potency did it give?
Answer: inactive

Question: With `CC(C)C[C@H](NC(=O)[C@H](Cc1ccccc1)NC(=O)c1cnccn1)B(O)O` as the compound, how does the Potency read?
Answer: inactive

Question: For `N#CCCN(CCO)CCO`, which Potency is on record?
Answer: inactive

Question: Which Potency does the source give for `CC(C)(C)c1cc(CO)cc(C(C)(C)C)c1O` here?
Answer: inactive

Question: Which Potency does the source give for `CC(C)(C)C1CCC(CC2=C(O)c3ccccc3C(=O)C2=O)CC1` (stereo not given) here?
Answer: inactive

Question: How did the Potency turn out when `O=C(NN1CCCC1)NS(=O)(=O)c1ccc(Cl)cc1` was run?
Answer: inactive

Question: `CO[Si](C)(OC)OC` was tested. Which Potency did it give?
Answer: inactive

Question: Which Potency does the source give for `CC[N+](CC)(CC)CCOc1ccc(/C=C/c2ccccc2)cc1` here?
Answer: inactive

Question: For `C=CC(C)=CCC=C(C)C`, which Potency is on record?
Answer: inactive

Question: How did the Potency turn out when `CCCC(=O)O[C@]1(C(=O)CCl)[C@@H](C)C[C@H]2[C@@H]3CCC4=CC(=O)C=C[C@]4(C)[C@@]3(F)C(=O)C[C@@]21C` was run?
Answer: inactive

Question: How did the Potency turn out when `CC(C)(CO)[N+](=O)[O-]` was run?
Answer: inactive

Question: `CCC1OCC(COc2ccc(Oc3ccccc3)cc2)O1` (stereo not given) was tested. Which Potency did it give?
Answer: inactive

Question: `CCCCCCCCCCCCCCCCCBr` was tested. Which activation did it give?
Answer: 0.212% [at 15.8 µM] (inactive)

Question: How did the Potency turn out when `CC(C)C(=O)OCCc1ccccc1` was run?
Answer: inactive

Question: How did the Potency turn out when `COc1ccccc1OCCNCC(O)COc1cccc2[nH]c3ccccc3c12` (stereo not given) was run?
Answer: inactive

Question: For `CCN(CC)CC1CCCCN1CC(=O)N1c2ccccc2C(=O)Nc2cccnc21` (stereo not given), which Potency is on record?
Answer: inactive

Question: `CC(C)(c1ccccc1)c1ccccc1` was tested. Which Potency did it give?
Answer: inactive

Question: `CC1(C)C(=O)N(Cl)C(=O)N1Br` was tested. Which Potency did it give?
Answer: inactive

Question: With `CN(C)CCCCCCN(C)C` as the compound, how does the Potency read?
Answer: inactive

Question: How did the Potency turn out when `CC(C)(N)C#N` was run?
Answer: inactive
